# From PubChem BioAssay
# sEH inhibitor = inhibitors of human soluble epoxide hydrolase | P34913 | recombinant human sEH enzymatic activity assay | 0.34% of 91,000 active | inhibition, % at 2 µM; in the data active = inhibition above about 80%
# sEH act = increases human soluble epoxide hydrolase activity; P34913; purified human sEH enzymatic activity, activator screen; activation, % at 2 µM; 0.04% of 91,000 active; in the data active = activation above about 37%
# PLK1 kinase inh = blocks human PLK1 kinase activity. P53350. inhibition, % at 10 µM. 0.53% of 97,000 active. recombinant PLK1 kinase, TR-FRET peptide phosphorylation;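 active = inhibition of 50% or more in the single-concentration screen; inactive = inhibition below 50%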;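 note: 0% = DMSO max control and 100% = H-89 dihydrochloride min control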
# PTK2B oligo ant = Pyk2 (human) oligomerization antagonism | Q14289 | 0.83% of 99,000 active | Q293 cells, Pyk2 FERM NanoBiT luminescence; stronger effect = lower value | z-score (the deposit names both 25 µM and 10 µM);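 active = Z-score of -3 or lower, scaled per plate to the spread of control and sample wells; inactive = z-score above -3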;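 note: negative z-score means lost luminescence so less FERM oligomerization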
# Target sequence (Q14289 whole entry, looked up): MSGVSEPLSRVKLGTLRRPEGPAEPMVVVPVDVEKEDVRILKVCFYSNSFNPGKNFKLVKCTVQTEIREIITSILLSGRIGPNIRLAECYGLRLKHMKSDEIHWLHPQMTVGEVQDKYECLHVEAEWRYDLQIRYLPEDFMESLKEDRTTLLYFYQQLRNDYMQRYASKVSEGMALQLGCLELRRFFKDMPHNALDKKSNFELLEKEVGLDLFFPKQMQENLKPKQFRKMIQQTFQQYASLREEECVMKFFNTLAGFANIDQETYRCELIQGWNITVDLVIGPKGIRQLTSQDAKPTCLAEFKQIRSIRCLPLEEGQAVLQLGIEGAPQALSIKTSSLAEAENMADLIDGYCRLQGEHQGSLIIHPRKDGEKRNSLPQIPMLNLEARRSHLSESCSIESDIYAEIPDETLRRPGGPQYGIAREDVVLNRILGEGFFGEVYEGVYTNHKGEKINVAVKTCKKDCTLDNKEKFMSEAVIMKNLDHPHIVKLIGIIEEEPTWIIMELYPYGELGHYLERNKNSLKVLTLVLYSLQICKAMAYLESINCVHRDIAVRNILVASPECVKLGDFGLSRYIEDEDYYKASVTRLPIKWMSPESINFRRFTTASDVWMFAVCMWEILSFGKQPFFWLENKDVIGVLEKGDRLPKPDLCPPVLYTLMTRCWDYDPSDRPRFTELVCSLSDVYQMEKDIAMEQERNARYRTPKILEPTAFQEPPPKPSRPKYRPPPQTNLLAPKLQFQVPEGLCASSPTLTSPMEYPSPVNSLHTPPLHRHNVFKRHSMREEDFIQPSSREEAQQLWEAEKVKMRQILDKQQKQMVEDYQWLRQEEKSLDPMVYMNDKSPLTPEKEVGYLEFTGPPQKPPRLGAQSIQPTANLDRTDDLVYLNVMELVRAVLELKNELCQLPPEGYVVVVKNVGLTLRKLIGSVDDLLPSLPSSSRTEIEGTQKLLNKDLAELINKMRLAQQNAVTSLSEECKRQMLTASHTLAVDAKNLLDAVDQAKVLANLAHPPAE
# Plk1 PBD FP = inhibitors of human Plk1 polo box domain binding. P53350. 0.13% of 97,000 active. Plk1 PBD phosphopeptide binding, fluorescence polarization. inhibition, %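 (tested at about 20 µM)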; in the data active = inhibition above about 34%, passing the limit was not always enough
# PLK1 inh conf = confirmation of human PLK1 kinase inhibitors; shares compounds with PLK1 kinase inh; 20% of 210 active; AID 744; inhibition, % at 10 µM; recombinant PLK1 kinase, TR-FRET peptide phosphorylation;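 active = inhibition at or above 50% in each of two repeat confirmation tests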;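 note: 0% = DMSO max control and 100% = H-89 kinase-blocked min control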
# TR-FRET interf = Plk1 assay compound interference counter-screen hit. Plk1 TR-FRET assay interference, compound added post-reaction. 210 tested, under 10 active. inhibition (interference), % at 10 µM. shares compounds with PLK1 kinase inh;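 active = both duplicate runs show 50% or greater inhibition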;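 note: 0% = DMSO max control and 100% = H-89 min control inhibited reaction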
# Active calls of the source: *; x = no result given. This is a sample that favours compounds with a hit; in the whole collection about 1.6% have one here.
SMILES,sEH inhibitor,sEH act,PLK1 kinase inh,PTK2B oligo ant,Plk1 PBD FP,PLK1 inh conf,TR-FRET interf
OCCN1CCN(c2ncnc3ccc(Br)cc23)CC1,x,x,79*,x,-11,15,-41
CCCSc1nnc2nc3c(nn12)c1ccccc1n3C,17,-18,-11,x,-11,x,x
N#Cc1ccc(NC(=O)CCc2ccc(S(=O)(=O)N3CCOCC3)cc2)cc1,8,-9,-6,0.27,-13,x,x
CCc1c(C(C)O)oc2ccc3c(C)cc(=O)oc3c12 (stereo unspecified),10,-12,-5,x,-21,x,x
CCOC(=O)CSc1nc2ccccc2c(=O)[nH]1,x,x,72*,x,2,-9,-49
Cn1c(=O)c2c(SCc3cccnc3)nc(CC(C)(C)C)nc2n(C)c1=O,x,x,73*,x,-8,0,-53
O=C(CCl)Nc1cccn2ncnc12,-1,4,-10,-0.06,-7,x,x
Cc1ccc(CC2CC(=O)N(c3cc(C)on3)C2=O)cc1 (stereo unspecified),x,x,70*,x,6,-10,-54
CCOC(=O)Cc1cc(=O)c2c(=O)n(-c3ccccc3)[nH]c2[nH]1,-3,1,-12,1.5,12,x,x
c1ccc2c(-c3ccncc3)c[nH]c2c1,3,-4,78*,0.49,-16,71*,-60
Fc1ccc(Sc2nc(-c3ccccc3)nnc2C(F)(F)F)cc1,1,1,3,-0.86,-14,x,x
Cc1ccc(NC(=O)NCc2ccc3c(c2)OCO3)cc1,57,-57,2,0.13,-10,x,x
COc1ccc(Cl)cc1NC(=O)Cn1c(=O)n2nc(C)nc2c2ccccc21,x,x,78*,x,-15,-6,-51
CC1CCCCC1NC(=O)COC(=O)c1ccc(S(=O)(=O)NCc2ccco2)cc1 (stereo unspecified),79,-78,-9,-0.26,-15,x,x
O=C(c1ccco1)N1CCN(c2ncccn2)CC1,x,x,76*,x,-9,-15,-49
COc1cc(/C=C(\C#N)c2[nH]nc(N)c2C#N)cc(OC)c1O,5,-2,78*,-2.7,-18,66*,-48
O=C(CCc1ccccc1)N1CCN(CCO)CC1,x,x,74*,x,21,-10,-48
CCOc1ccc(C2c3c(oc4ccccc4c3=O)C(=O)N2CCCN2CCOCC2)cc1OCC (stereo unspecified),x,x,74*,x,5,-3,-54
CSc1c(-c2ccccc2)nc2ccc(Cl)cc2c1C(=O)O,36,-36,-19,0.09,-3,x,x
CCOC(=O)c1sc2nc[nH]c(=O)c2c1C,0,1,79*,-0.2,-23,73*,-15
O=C(Nc1cccc(-c2cnc3ccccc3n2)c1)c1ccccc1,-2,5,5,0.08,13,x,x
Cc1ccc(COn2c(-c3ccc(Cl)cc3)nc3ccc([N+](=O)[O-])cc32)cc1,-1,-2,-4,-2.5,5,x,x
N#CC1=C(SCC(=O)NC2CC2)NC(=O)C(C#N)C12CCCCC2 (stereo unspecified),4,-6,-1,-0.19,-26,x,x
CCOC(=O)CNC(c1ccccc1)c1cc(Br)ccc1NC(=O)OCC (stereo unspecified),-2,5,93*,-2.9,9,-1,-54
CCc1nc(SCC(=O)Nc2nnc(CC)s2)c2c(C)c(C)sc2n1,8,-7,-3,-2.1,8,x,x
SMILES,sEH inhibitor,sEH act,PLK1 kinase inh,PTK2B oligo ant,Plk1 PBD FP,PLK1 inh conf,TR-FRET interf
COCCCNC(=O)c1ccc(CS(=O)(=O)c2ccc(Br)cc2)o1,x,x,75*,x,-16,-6,-50
COC(=O)C1C2C=CC3(CN(c4cccc(Cl)c4)C(=O)C13)O2 (stereo unspecified),x,x,74*,x,-34,-2,-50
COC(=O)c1ccccc1NC(=O)CSc1nc(N)cc(N)n1,x,x,71*,x,42,-5,-44
CC1CCN(c2ncnc3nc[nH]c23)CC1,5,-6,81*,x,12,74*,-47
CCC(C)Sc1nnc(Cc2cc(=O)[nH]c(=O)[nH]2)n1-c1ccc(F)cc1 (stereo unspecified),x,x,72*,x,16,-8,-49
Cc1ccc(-c2nc(CS(=O)CC(=O)NCCCN3CC(C)CC(C)C3)c(C)o2)cc1 (stereo unspecified),x,x,76*,x,-6,-15,-56
CC1CCCN(c2ccc(/C=C(\C#N)c3nn(-c4ccccc4)c(N)c3C#N)cc2[N+](=O)[O-])C1 (stereo unspecified),4,-1,-19,-1.6,-12,x,x
C=CCSc1nc(-c2ccccc2)c2cc(Cl)ccc2n1,-16,14,78*,0.26,13,-9,-51
COc1ccc(C(=O)Cn2nnc(-c3ccccc3NC(=O)c3ccco3)n2)cc1,x,x,-4,-0.28,0,x,x
CCOc1ccc(-c2nc(CSCC(=O)N3CCN(C(=O)c4ccco4)CC3)c(C)o2)cc1,x,x,74*,x,-3,-14,-52
COC(=O)C1C2C=CC3(CN(c4cccc(C)c4)C(=O)C13)O2 (stereo unspecified),11,-8,-5,-0.29,8,x,x
Cc1ccc(CSCC(=O)N2CCN(c3ccc(F)cc3)CC2)cc1,6,-7,109*,1.1,2,-8,-57
Cc1ccc(N(C)C(=O)N2CCN(S(=O)(=O)c3ccc(C)cc3)CC2)cc1,x,x,72*,x,2,3,-50
CCCOC(=O)CSc1nnc(-c2cc(OC)c(OC)c(OC)c2)o1,6,-6,-11,0.8,-1,x,x
Cc1ccc(-n2nnnc2SCc2ccccn2)cc1C,2,0,-9,-0.82,18,x,x
Cn1nnnc1SCC(=O)Nc1ccc(N2CCOCC2)cc1,-2,3,75*,-0.12,-13,-3,-54
COc1ccc(-c2ccc(SCC(=O)N3c4ccccc4CC3C)nn2)cc1OC (stereo unspecified),-1,-1,1,-3.2*,-25,x,x
CCn1c(SCC(=O)N2CCOCC2)nc(O)cc1=O,x,x,71*,x,-13,-15,-51
O=C(Nc1ccc(N2CCOCC2)c(Cl)c1)c1ccccc1F,1,-3,-1,-0.21,21,x,x
Brc1ccc(C2C3=C(Nc4ncnn42)c2ccccc2OC3c2ccncc2)cc1 (stereo unspecified),0,-2,-5,-3.8*,-22,x,x
C=CCn1c(SC(C)CC)nc(O)cc1=O (stereo unspecified),-20,16,-16,-4.5*,-1,x,x
CCOC(=O)N1CCC(NC(=O)CCC(=O)N2CC(C)Oc3ccc(Cl)cc32)CC1 (stereo unspecified),0,-1,-12,-0.02,-11,x,x
Cc1nc(CC(=O)N2CCN(c3cccc(C)c3C)CC2)cs1,14,-15,5,0.28,-18,x,x
c1ccc(-c2nc3ccccc3s2)nc1,6,-6,-8,-0.73,-20,x,x
C=C(C)C(=O)Nc1ccc(OC(F)(F)C(F)F)c(NC(=O)C(=C)C)c1,7,-8,-10,-0.07,-7,x,x
Cc1cc(C)c(NC(=O)c2ccc(S(=O)(=O)N3CCOCC3)cc2)c(C)c1,x,x,72*,x,-3,-11,-48
COc1ccc(C2SCC(=O)N2c2c(C)n(C)n(-c3ccccc3)c2=O)cc1OC (stereo unspecified),-12,12,-3,0.25,-2,x,x
